Laboratory results as given in PubChem BioAssay (NCI).
About 83,000 compounds went through this panel and 20% of them were active in at least one assay; those are over-represented in the sample as a whole.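 Testing used 96-well plates and a 48-hour single-concentration exposure. Example: -40 means 40% of the starting cells died.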 Calls of active or inactive are those of the source. Rule for the calls: active = growth percent below 10; inactive = the rest.

Key:
Assay in all cases: NCI-60 one-dose screen, 48 h (100 = growth as untreated, 0 = no growth, -100 = all killed)
Settings in all cases: 10 µM unless noted
NCI-H23 lung = test system: NCI-H23 lung
NCI-H226 lung = test system: NCI-H226 lung
NCI-H322M lung = test system: NCI-H322M lung
HOP-62 NSCLC = test system: HOP-62 NSCLC
NCI-H460 lung = test system: NCI-H460 lung
HOP-92 NSCLC = test system: HOP-92 NSCLC
NCI-H522 lung = test system: NCI-H522 lung
A549/ATCC NSCLC = test system: A549/ATCC NSCLC
786-0 renal = test system: 786-0 renal
COLO 205 colon = test system: COLO 205 colon
DU-145 prostate = test system: DU-145 prostate
K-562 leukemia = test system: K-562 leukemia
MALME-3M melanoma = test system: MALME-3M melanoma
MDA-MB-231 breast = test system: MDA-MB-231 breast
RXF 393 renal = test system: RXF 393 renal
SF-268 CNS = test system: SF-268 CNS
SF-295 CNS = test system: SF-295 CNS
SF-539 CNS = test system: SF-539 CNS
UACC-257 melanoma = test system: UACC-257 melanoma
M14 melanoma = test system: M14 melanoma

Measured: growth

NC(N)=N/N=C/c1ccc(-c2ccc(-c3cc(Cl)cc(Cl)c3)s2)cc1
inactive: NCI-H226 lung 87.1% | NCI-H322M lung 72.6% | HOP-62 NSCLC 25.2% | HOP-92 NSCLC 30% | MALME-3M melanoma 100% | RXF 393 renal 27.4% | SF-268 CNS 73.5% | SF-295 CNS 75.9% | UACC-257 melanoma 106% | M14 melanoma 93.9%
active: NCI-H23 lung -39.2% | NCI-H460 lung -35.7% | NCI-H522 lung -0.199% | A549/ATCC NSCLC -71.1% | 786-0 renal -83.5% | COLO 205 colon -12.9% | DU-145 prostate -45.9% | K-562 leukemia -25.2% | MDA-MB-231 breast -30.4% | SF-539 CNS -3.6%

O=C(Nc1ccc(NCCN2CCOCC2)nc1)c1ccc([N+](=O)[O-])cc1
inactive: NCI-H23 lung 100% | NCI-H226 lung 109% | NCI-H322M lung 107% | HOP-62 NSCLC 103% | NCI-H460 lung 110% | HOP-92 NSCLC 103% | NCI-H522 lung 95.2% | A549/ATCC NSCLC 98.3% | 786-0 renal 104% | COLO 205 colon 110% | DU-145 prostate 106% | K-562 leukemia 103% | MALME-3M melanoma 105% | MDA-MB-231 breast 103% | RXF 393 renal 124% | SF-268 CNS 103% | SF-295 CNS 91.3% | SF-539 CNS 95.6% | UACC-257 melanoma 93.1% | M14 melanoma 105%

CC(NNC(C)c1ccccc1)c1ccccc1 (stereo not given)
inactive: NCI-H23 lung 103% | NCI-H226 lung 98.8% | NCI-H322M lung 122% | HOP-62 NSCLC 105% | NCI-H460 lung 106% | HOP-92 NSCLC 96.4% | NCI-H522 lung 93.9% | A549/ATCC NSCLC 104% | 786-0 renal 109% | COLO 205 colon 105% | DU-145 prostate 110% | K-562 leukemia 114% | MALME-3M melanoma 123% | MDA-MB-231 breast 113% | RXF 393 renal 116% | SF-268 CNS 109% | SF-295 CNS 111% | SF-539 CNS 101% | UACC-257 melanoma 109% | M14 melanoma 101%

COc1ccc(C(=O)n2nc(/C=C/c3ccc(O)c(OC)c3)cc2/C=C/c2ccc(O)c(OC)c2)cc1
inactive: NCI-H226 lung 13% | NCI-H322M lung 11.7% | DU-145 prostate 16.6% | MDA-MB-231 breast 12.5%
active: NCI-H23 lung 7.96% | HOP-62 NSCLC 5.2% | NCI-H460 lung 4.37% | HOP-92 NSCLC -10.7% | NCI-H522 lung -6.8% | A549/ATCC NSCLC 3.98% | 786-0 renal 2.92% | COLO 205 colon -66.2% | K-562 leukemia -6.97% | MALME-3M melanoma 3.93% | RXF 393 renal -54.8% | SF-268 CNS 6.45% | SF-295 CNS 6.61% | SF-539 CNS -24.4% | UACC-257 melanoma 0.119% | M14 melanoma -15.1%

CC(C)(C)N1CCC1C(N)=O (stereo not given)
inactive: NCI-H23 lung 86% | NCI-H226 lung 118% | NCI-H322M lung 125% | HOP-62 NSCLC 96.8% | NCI-H460 lung 104% | HOP-92 NSCLC 100% | NCI-H522 lung 172% | A549/ATCC NSCLC 99% | 786-0 renal 29.6% | COLO 205 colon 106% | DU-145 prostate 108% | K-562 leukemia 97.7% | MALME-3M melanoma 90.3% | MDA-MB-231 breast 112% | RXF 393 renal 103% | SF-268 CNS 102% | SF-295 CNS 106% | SF-539 CNS 97.7% | UACC-257 melanoma 96% | M14 melanoma 78.6%

COC(OC)c1ccccc1
inactive: NCI-H23 lung 105% | NCI-H226 lung 108% | NCI-H322M lung 103% | HOP-62 NSCLC 99.3% | NCI-H460 lung 117% | HOP-92 NSCLC 79.6% | NCI-H522 lung 101% | A549/ATCC NSCLC 103% | 786-0 renal 95% | COLO 205 colon 107% | DU-145 prostate 110% | K-562 leukemia 108% | MALME-3M melanoma 99.7% | MDA-MB-231 breast 97% | RXF 393 renal 101% | SF-268 CNS 104% | SF-295 CNS 112% | SF-539 CNS 102% | UACC-257 melanoma 92.2% | M14 melanoma 101%

c1ccc(Nc2nc(Nc3ccccc3)nc(Nc3ccccc3)n2)cc1
inactive: NCI-H23 lung 86.5% | NCI-H226 lung 89% | NCI-H322M lung 57.3% | HOP-62 NSCLC 90.6% | NCI-H460 lung 78% | HOP-92 NSCLC 60.9% | NCI-H522 lung 84.5% | A549/ATCC NSCLC 79.9% | 786-0 renal 100% | COLO 205 colon 76.1% | DU-145 prostate 93.6% | K-562 leukemia 92.7% | MALME-3M melanoma 88.7% | MDA-MB-231 breast 79.2% | RXF 393 renal 84.3% | SF-268 CNS 106% | SF-295 CNS 69% | SF-539 CNS 90.7% | UACC-257 melanoma 82.9% | M14 melanoma 89%

CC(C)(C)n1cc(-c2ccnc(NCCCNS(=O)(=O)c3ccc(C(F)(F)F)cc3)c2)c(-c2cccc(O)c2)n1
inactive: NCI-H23 lung 37.8% | NCI-H226 lung 42% | NCI-H322M lung 35.1% | HOP-62 NSCLC 54.8% | HOP-92 NSCLC 22.7% | A549/ATCC NSCLC 21.5% | DU-145 prostate 46.3% | SF-268 CNS 36.3% | SF-539 CNS 19.8% | UACC-257 melanoma 17.2%
active: NCI-H460 lung -48.5% | NCI-H522 lung -13.3% | 786-0 renal -17.3% | COLO 205 colon -59.1% | K-562 leukemia 3% | MALME-3M melanoma -18% | MDA-MB-231 breast 1.39% | RXF 393 renal -3.46% | SF-295 CNS 1.72% | M14 melanoma 1.32%

CCOC(=O)NNC(=S)Nc1ccccc1
inactive: NCI-H23 lung 99.5% | NCI-H226 lung 103% | NCI-H322M lung 102% | HOP-62 NSCLC 102% | NCI-H460 lung 108% | HOP-92 NSCLC 93.5% | NCI-H522 lung 100% | A549/ATCC NSCLC 96.3% | 786-0 renal 103% | COLO 205 colon 131% | DU-145 prostate 118% | K-562 leukemia 113% | MALME-3M melanoma 110% | MDA-MB-231 breast 115% | RXF 393 renal 113% | SF-268 CNS 103% | SF-295 CNS 102% | SF-539 CNS 98.9% | UACC-257 melanoma 102% | M14 melanoma 108%

COc1ccc(CCNC2=CC(=O)CCC2)cc1OC
inactive: NCI-H23 lung 92.5% | NCI-H226 lung 95% | NCI-H322M lung 110% | HOP-62 NSCLC 104% | NCI-H460 lung 111% | HOP-92 NSCLC 92.8% | NCI-H522 lung 102% | A549/ATCC NSCLC 105% | 786-0 renal 107% | COLO 205 colon 103% | DU-145 prostate 124% | K-562 leukemia 95.3% | MALME-3M melanoma 92.2% | MDA-MB-231 breast 104% | RXF 393 renal 119% | SF-268 CNS 104% | SF-295 CNS 104% | SF-539 CNS 106% | UACC-257 melanoma 117% | M14 melanoma 104%

C=C[C@@H]1C[C@@H]2Cc3cc(F)ccc3N1O2
inactive: NCI-H23 lung 103% | NCI-H226 lung 120% | NCI-H322M lung 137% | HOP-62 NSCLC 102% | NCI-H460 lung 112% | HOP-92 NSCLC 105% | NCI-H522 lung 98.7% | A549/ATCC NSCLC 95.3% | 786-0 renal 111% | COLO 205 colon 123% | DU-145 prostate 112% | K-562 leukemia 95.7% | MALME-3M melanoma 170% | MDA-MB-231 breast 112% | RXF 393 renal 115% | SF-268 CNS 106% | SF-295 CNS 112% | SF-539 CNS 107% | UACC-257 melanoma 93.8% | M14 melanoma 120%

O=C(NS(=O)(=O)c1ccc2ccccc2c1)n1cc(-c2ccncc2)c(-c2ccc(Cl)c(O)c2)n1
inactive: NCI-H23 lung 61.5% | NCI-H226 lung 84.9% | NCI-H322M lung 116% | HOP-62 NSCLC 92.1% | NCI-H460 lung 89.7% | HOP-92 NSCLC 48.1% | NCI-H522 lung 61.5% | A549/ATCC NSCLC 78% | 786-0 renal 99.1% | COLO 205 colon 105% | DU-145 prostate 113% | K-562 leukemia 85.6% | MALME-3M melanoma 17.1% | MDA-MB-231 breast 49.6% | RXF 393 renal 52.9% | SF-268 CNS 96.2% | SF-295 CNS 91.1% | SF-539 CNS 80.9% | UACC-257 melanoma 31.9% | M14 melanoma 28.4%

OB(O)c1cccc(-c2nc3ccc4[nH]ncc4c3c3c2CCCC3)c1F
inactive: NCI-H23 lung 59% | NCI-H226 lung 37.9% | NCI-H322M lung 48.1% | HOP-62 NSCLC 29.3% | NCI-H460 lung 22.2% | HOP-92 NSCLC 27.1% | NCI-H522 lung 26.9% | A549/ATCC NSCLC 47.9% | 786-0 renal 34.8% | COLO 205 colon 38.7% | DU-145 prostate 49.5% | K-562 leukemia 66.2% | MALME-3M melanoma 120% | MDA-MB-231 breast 40.9% | SF-268 CNS 53% | SF-295 CNS 69.3% | UACC-257 melanoma 115% | M14 melanoma 79.7%
active: RXF 393 renal -20.1% | SF-539 CNS 8.65%

CN(CCCCCl)P(=O)(OCc1ccc([N+](=O)[O-])o1)C(F)(F)C[C@H](NC(=O)CNC(=O)c1ccc(N=[N+]=[N-])cc1)C(=O)NCCc1ccc(O)cc1 (stereo not given in full)
active: NCI-H522 lung -66.9%
inactive: NCI-H23 lung 99.4% | NCI-H226 lung 105% | NCI-H322M lung 93.8% | HOP-62 NSCLC 118% | NCI-H460 lung 105% | HOP-92 NSCLC 108% | A549/ATCC NSCLC 99% | 786-0 renal 109% | COLO 205 colon 36.9% | DU-145 prostate 117% | K-562 leukemia 40.4% | MALME-3M melanoma 79.6% | MDA-MB-231 breast 108% | RXF 393 renal 47.6% | SF-268 CNS 98.1% | SF-295 CNS 101% | SF-539 CNS 104% | UACC-257 melanoma 104% | M14 melanoma 90%

O=c1[nH]c(-c2ccccc2)nc(CN2CCCCC2)c1O
inactive: NCI-H23 lung 103% | NCI-H226 lung 108% | NCI-H322M lung 136% | HOP-62 NSCLC 112% | NCI-H460 lung 109% | HOP-92 NSCLC 92.8% | NCI-H522 lung 116% | A549/ATCC NSCLC 111% | 786-0 renal 102% | COLO 205 colon 113% | DU-145 prostate 113% | K-562 leukemia 112% | MALME-3M melanoma 128% | MDA-MB-231 breast 102% | RXF 393 renal 120% | SF-268 CNS 105% | SF-295 CNS 121% | SF-539 CNS 108% | UACC-257 melanoma 113% | M14 melanoma 108%
